According to PubChem BioAssay (NCI):
This is part of a sample that, as a whole, favours compounds with a hit. Of some 79,000 tested, about 15% had one in any assay. A number with no mark means an inactive call. The source made the active and inactive calls. Cut-off read from the data, not from the text of the source: active = growth inhibition above about 70%; inactive = the rest.

Assay: NCI Yeast Anticancer Drug Screen. Data for the bub3 strain (AID 167)
Settings: S. cerevisiae bub3 mutant strain, at 50.0 µM, stronger effect = higher value
In short: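 Part of a panel of yeast mutants defective in DNA damage repair or cell cycle regulation. Each strain is grown with compound, and inhibition is calculated relative to solvent-treated cultures.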

SMILES	growth inhibition
N#CCCN(Cc1ccccc1)CN1C(=O)c2ccccc2C1=O	6.4%
N#Cc1ccc(-n2cccc2)cc1	-6.2%
O=C(O)C(CSC(c1ccccc1)(c1ccccc1)c1ccccc1)Nc1ccccc1[N+](=O)[O-] (stereo not given)	98.3% (active)
Cc1ccc[nH]c1=O	-8.45%
Cc1nc(N)sc1C(=O)/C=C/c1ccc([N+](=O)[O-])cc1	15.1%
c1ccc2nc(N3CCCC3)c(N3CCCC3)nc2c1	57.8%
C/C(=N/Nc1ccc([N+](=O)[O-])cc1[N+](=O)[O-])C(CC(C(=O)NCc1ccccc1)/C(C)=N\Nc1ccc([N+](=O)[O-])cc1[N+](=O)[O-])C(=O)NCc1ccccc1 (stereo not given)	21.1%
O=S(=O)(O)c1cc(I)c(O)c2ncccc12	19.4%
CC/C(Cl)=N\OC(=O)Nc1ccc(C#N)cc1	46.3%
CC(=O)N(C(C)=O)n1c(Cc2ccc(Cl)cc2)nn(C(C)=O)c1=O	10.7%
CCCSc1ncnc2c1nc(C)n2CO	2.3%
Cc1ccc(S(=O)(=O)Oc2c(Cl)cc(Cl)cc2Cl)cc1	24.8%
Cc1cc(C)c2c(=O)c3c(oc2c1)O[C@@](C)(CO)C[C@@H]3c1ccccc1	12%
Cc1ccc(C(=O)CCN2CCOCC2)c(C)c1	29.1%
CCN(CC)CCNc1ccc2ncn3c4c(OC)ccc(OC)c4c(=O)c1c23	-47%
Nc1cc(Cl)cc2c1nc(NCCO)c1ccccc12	51.6%
O=[N+]([O-])c1ccc(N=NNc2ccc([N+](=O)[O-])cc2)cc1	-2.95%
CC(=O)Nc1ccc(/C=C2\N=C(c3ccccc3)OC2=O)cc1	-10.9%
CN(C)CC(C)(C)CO	-9.1%
CCOc1snc(C(Cl)(Cl)Cl)c1Cl	22.3%

SMILES	growth inhibition
CN1CCC2(CC1)C(=O)N(Cc1ccccc1)C(=O)C2c1ccccc1 (stereo not given)	3.4%
COc1ccc(C2=C/C(=C/c3cccs3)C(=O)O2)cc1	3.75%
BrC1(Br)C2COCOCC21 (stereo not given)	-4.75%
COc1ccc(C(O)Cc2ccccc2)cc1 (stereo not given)	-18.4%
COC(=O)C(C(=O)OC)C(c1cccc([N+](=O)[O-])c1)C(N)c1ccccc1 (stereo not given)	32.1%
CCOC(=O)NCC1(c2ccccc2)CCN(Cc2ccccc2)CC1	-14.9%
O=C(O)Cc1ccc(-c2ccccc2)[nH]1	-17.1%
COc1ccc2nccc(/C=C/CC3CCN(C(C)=O)CC3)c2c1	31.6%
COc1cc2c[n+](C)c3c(c2cc1OC)Cc1cc2c(cc1-3)OCO2	-14.7%
CCOC(=O)C1=C(Nc2ccc(Cl)cc2Cl)OCC1=O	-58.5%
O=C(c1nc2ccc(Cl)cc2[nH]c1=O)C(O)c1ccco1 (stereo not given)	-24.7%
COc1cc(NCCCCCNC(C)C)c2ncccc2c1OC	9.05%
CC(=O)Nc1cc(F)c(N)c(F)c1	0.05%
CC1=CC2C(c3ccccc3)Nc3ccccc3N2C1=O (stereo not given)	-8.65%
CCOC(=O)C1(Cc2ccc3c(c2)CCC3)Cc2cc3c(cc2C1=O)CCC3 (stereo not given)	14.2%
COc1ccc2cc(NC(=O)N/N=C\c3ccc(Cl)cc3)ccc2c1	27%
O=c1c(-c2ccc(O)cc2)coc2cc(O)cc(O)c12	11.4%
C/C(=N/O)C1c2ccccc2Cc2ccccc21	-1.8%
CCCCCCCCCC(=O)OCCCC(CCCOC(=O)CCCCCCCCC)OC(=O)CCCCCCCCC	-16.4%
CSc1cc(=O)[nH]c(=O)[nH]1	3.8%
